High-throughput results as filed in PubChem.
This is a sample that favours compounds with a hit; in the whole collection about 3.6% have one here.
TRHR ag – activates the human TRH receptor | P34981 | TRHR cells, calcium flux fluo-8, FDSS agonist mode | activation, % at 2 µM | 360,000 tested, 0.18% active; also: 0% is about no effect
Target sequence (P34981 whole entry, looked up): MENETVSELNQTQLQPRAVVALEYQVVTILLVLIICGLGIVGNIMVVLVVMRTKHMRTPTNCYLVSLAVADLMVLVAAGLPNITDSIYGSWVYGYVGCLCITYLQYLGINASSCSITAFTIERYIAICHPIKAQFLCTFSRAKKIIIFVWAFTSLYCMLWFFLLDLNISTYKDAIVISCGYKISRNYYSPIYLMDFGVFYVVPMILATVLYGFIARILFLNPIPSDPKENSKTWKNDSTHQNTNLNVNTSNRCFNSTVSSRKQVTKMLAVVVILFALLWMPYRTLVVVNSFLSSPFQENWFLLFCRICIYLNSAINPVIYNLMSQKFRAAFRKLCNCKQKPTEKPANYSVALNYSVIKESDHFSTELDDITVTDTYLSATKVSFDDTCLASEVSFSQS
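Steps: seed TRHR cells overnight; add fluo-8 no-wash Ca dye, RT 30 min–1.5 h; record 10 s baseline; pin-transfer compounds; monitor fluorescence 1 cycle/s for the agonist window. Calcium increases flag candidate agonists.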
TRHR enhancer – allosteric enhancers of human TRH receptor. P34981. enhancement, % at 2 µM. TRHR cells, fluo-8 calcium fluorescence, EC20 TRH enhancement. 360,000 tested, 0.66% active; in the data active = enhancement above about 30%; also: 0% is about no effect
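Enhancer read-out: after compound pinning and an initial kinetic agonist-mode read, an EC20 of TRH (10 nM final) was injected and fluo-8 calcium signal (Ex 480/Em 530) followed at 1 s/cycle for 100 cycles in TRHR-expressing cells.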
D1 agonist – activates the human D1 dopamine receptor. P21728. HEK293 T-REx D1 cells, calcium flux, agonist mode. activation, % at 2 µM. 360,000 tested, 1% active; also: 0% is about no effect
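Inducible HEK293 T-REx D1 cells, force-coupled to calcium signalling, were plated at 4000 cells/well with tetracycline and held overnight at 30 C. After no-wash calcium dye loading, compound-evoked calcium rise over 180 s flagged agonists.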
D1 potentiator – potentiators of human D1 dopamine receptor. potentiation, % at 10 µM. HEK293 TREx D1 cells, calcium flux, dopamine EC20 potentiation. P21728. 360,000 tested, 0.036% active; in the data active = potentiation above about 30%; also: 0% is about no effect
D1 antag – antagonists of human D1 dopamine receptor; activity change, negative = inhibition, % at 10 µM; 360,000 tested, 3.2% active; HEK293 TREx D1 cells, calcium flux, dopamine EC80; stronger effect = lower value; P21728; in the data active = activity change below about -30%; also: % is scaled to controls: 0 for no effect and ±100 for the full control effect
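Using tetracycline-induced force-coupled D1 Hek293 cells and a calcium dye, signals were followed for 180 s after compound, then for 180 s after EC80 dopamine, to detect inhibitors.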
LDHA block – LDHA (human) enzyme inhibition. purified LDHA, NADH/diaphorase-resazurin fluorescence; stronger effect = lower value. P00338. 480,000 tested, 0.15% active. AID 1347041. activity change, % (values are at about 110 or 230 µM); in the data active = activity change below about -30%;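 also: plate controls were DMSO wells for no effect and wells without enzyme for full effect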
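Enzyme activity of human lactate dehydrogenase 5 (2 nM; 0.06 mM NADH, 0.2 mM pyruvate, 5 min, RT) is measured via a resazurin/diaphorase fluorescence readout of residual NADH.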
Active calls of the source: *; nt = no result shown. Rule as the data show it, unless noted: active = activation above about 30%; inactive = the rest.

SMILES	TRHR ag	TRHR enhancer	D1 agonist	D1 potentiator	D1 antag	LDHA block
CCOc1ccccc1OCCCOc1ccc(C)cc1Br	0	2	3	3	5	-2
O=S(=O)(c1ccccc1F)N1CCN(Cc2coc(-c3cccs3)n2)CC1	nt	nt	nt	nt	nt	-2
CSc1ccc(NC(=O)NCCCN2CCN(c3ccccc3F)CC2)cc1	1	-1	37*	-4	-73*	-3
COc1ccc(C2(CCN=Cc3ccc(N(C)C)cc3)CCOC(C)(C)C2)cc1 (stereo not given)	-1	6	2	-2	-78*	-1
Cn1c(Cn2c(=O)sc3ccccc32)nnc1SCC(=O)NCc1ccco1	0	1	2	-2	-12	-3
COc1ccc(C2CC(c3ccccc3)=NN2C(=O)CCC(=O)O)cc1 (stereo not given)	1	33*	2	-3	1	0
CCc1noc(C)c1C(=O)N1CCN(S(=O)(=O)c2ccc(Br)cc2)CC1	-1	0	-3	-7	-72*	-1
CCCOc1ccccc1OCC(=O)Nc1cc(Cl)ccc1-n1cncn1	0	5	6	-11	-71*	-3
COc1cccc(NC(=O)CCSc2ccc(C)cc2)c1	0	1	-1	0	-2	-2
COc1cc(C#N)ccc1OCc1ccccc1Cl	nt	nt	nt	nt	nt	2
COc1cccc(CNC(=O)c2ccc(C(F)(F)F)cc2)c1	nt	nt	nt	nt	nt	-1
CCN1CCN(c2cc(N3CCc4ccccc4C3)c(F)cc2[N+](=O)[O-])CC1	1	2	6	-9	-40*	-2
O=C(N/N=C/c1c[nH]c2ccccc12)c1ccc([N+](=O)[O-])cc1Cl	3	-12	6	-13	-48*	-5
COc1ccccc1CNC(=O)COC(=O)c1c[nH]c2ccccc12	0	6	45*	-19	-41*	1
O=C(N/N=C/c1sc(=O)n(Cc2ccc(Br)cc2)c1Cl)c1ccco1	-1	6	14	7	-49*	-46*
COc1ccc(OC)c(-c2cc(C(=O)Nc3cccc(Cl)c3C)no2)c1	1	-14	9	1	-40*	-16
Cc1cc(C(=O)O)ccc1-c1ccc(/C=C2\SC(=O)N(CC(=O)Nc3ccc4c(c3)OCO4)C2=O)o1	14	-5	43*	-3	-15	nt
N#Cc1c(NC(=O)CSc2ncnc3ccccc23)sc2c1CCCC2	nt	nt	nt	nt	nt	0
C=CCc1cc(C=O)cc(OC)c1OCc1ccc(Cl)cc1	0	-8	6	-11	-1	5
Cc1ccc(S(=O)(=O)c2cn(CC(=O)Nc3ccccc3)c3cc4c(cc3c2=O)OCO4)cc1	2	-7	2	3	-8	-1
Oc1ccc(Cl)cc1CNCc1ccc(Cl)nc1	3	3	42*	-2	nt	-5
Cc1nn(-c2ccc(F)cc2)c(-n2cccc2)c1C(=O)NCCCN1CCN(c2cccc(Cl)c2)CC1	0	2	6	-4	-33*	2
COc1cc(CCCN2C(=O)C(=O)NC[C@@H]2C(C)O)cc(OC)c1OC (stereo not given in full)	0	0	6	-3	-37*	-1
CCCNC(=S)NC1CC2CCCC(C1)N2Cc1ccccc1OC (stereo not given)	nt	nt	nt	nt	nt	-8
COc1ccc(NC(=O)c2nc(S(=O)(=O)Cc3ccccc3)ncc2Cl)cc1	nt	nt	nt	nt	nt	8
SMILES	TRHR ag	TRHR enhancer	D1 agonist	D1 potentiator	D1 antag	LDHA block
CCOc1ccc(/C=C/C(=O)c2cc3ccccc3oc2=O)cc1OC	nt	nt	nt	nt	nt	-7
Fc1cc(F)cc(Nc2nc(NC3CCCC3)nc(C3CO3)n2)c1 (stereo not given)	4	-9	74*	-7	-37*	2
O=c1[nH]c(/C=C/c2ccc(Br)cc2)nc2ccccc12	1	-1	5	-5	-5	2
CN(C(=O)c1ccc(Br)cc1)C1CCCCC1	nt	nt	nt	nt	nt	-1
O=C(N/N=C/c1cc([N+](=O)[O-])ccc1Cl)c1cc(-c2ccccc2)nc2ccccc12	0	-8	1	-8	-47*	-3
O=C(Nc1ccccc1C(=O)N1CCCC1)c1ccc(Cl)cc1Cl	1	-6	1	-6	-29	-5
CN1CCN(C(=O)c2ccc(CSc3ccc(Cl)cc3)cc2)CC1	1	-6	18	-9	-30*	-2
COc1ccc(NC(=S)NCCc2ccccc2OC)c(OC)c1	-1	-5	3	-5	-18	-2
